# This is a sample that favours compounds with a hit; in the whole collection about 1.1% have one here.
# HTR5A inv ctr: counter-screen for OPRM1-OPRD1 inverse agonists: human HTR5A inverse agonism; P47898; HTR5A cell line, luminescence; inhibition, % at 9.3 µM; 340,000 compounds, 0.083% hits; AID 504634; in the data active means inhibition mostly above about 23%, no sharp cut-off; inactive means mostly below about 18%;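 further: 0% = cells with DMSO and 100% = no-cell wells with DMSO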
# Target sequence (P47898 whole entry, looked up): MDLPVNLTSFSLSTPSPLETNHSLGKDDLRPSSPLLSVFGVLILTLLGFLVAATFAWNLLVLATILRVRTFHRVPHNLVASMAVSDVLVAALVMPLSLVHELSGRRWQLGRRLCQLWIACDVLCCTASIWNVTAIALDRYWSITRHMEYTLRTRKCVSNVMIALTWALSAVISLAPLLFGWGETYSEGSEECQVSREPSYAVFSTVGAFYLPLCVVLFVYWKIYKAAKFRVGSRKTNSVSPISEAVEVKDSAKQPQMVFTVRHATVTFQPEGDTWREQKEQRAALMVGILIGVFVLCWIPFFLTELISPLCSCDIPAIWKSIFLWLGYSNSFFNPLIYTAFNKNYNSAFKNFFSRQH
# OPRM1-OPRD1 inv: inverse agonist of human OPRM1-OPRD1 heterodimerization | inhibition, % at 9.3 µM | cell-based MOR-DOR heterodimer luminescence, inverse agonism | AID 504357 | 340,000 compounds, 0.21% hits; in the data active means inhibition above about 22%, passing the limit was not always enough;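 further: 0% = cells with DMSO and 100% = wells without cells with DMSO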
# HTR5A ag ctr: counter-screen for OPRM1-OPRD1 agonists: human HTR5A agonism. P47898. HTR5A agonist assay, luminescence, cell-based. activation, % at 9.3 µM. 340,000 compounds, 0.61% hits. AID 504692; in the data active means activation mostly above about 9.5%, no sharp cut-off; inactive means mostly below about 7.6%;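 further: 0% = cells with vehicle only and 100% = reference agonist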
# MOR-DOR ag: OPRM1-OPRD1 heterodimerization agonism | P35372+P41143 | cells, luminescence | activation, % at 9.3 µM | 340,000 compounds, 0.3% hits;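 further: 0% = vehicle-treated cells and 100% = reference agonist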
# MOR-DOR ag conf: OPRM1-OPRD1 heterodimer agonism, confirmation; activation, % at 9.3 µM; 830 compounds, 45% hits; cells, MOR-DOR heterodimerization, luminescence complementation; shares compounds with MOR-DOR ag; AID 504904;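 further: 0% = vehicle-treated cells and 100% = reference agonist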
# HTR5A ag ctr2: HTR5A agonism, opioid heterodimer counter-screen | shares compounds with MOR-DOR ag | HTR5A agonist counterscreen, cell luminescence | activation, % at 9.3 µM | 830 compounds, 8% hits | AID 504905; in the data active means activation above about 17%;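 further: 0% = vehicle-treated cells and 100% = reference agonist response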
# An asterisk follows results filed as active; i = inactive; · = no result shown. Unless noted, no stated cut-off is given here; in the data, active means activation above about 18%; inactive means the rest.
SMILES,HTR5A inv ctr,OPRM1-OPRD1 inv,HTR5A ag ctr,MOR-DOR ag,MOR-DOR ag conf,HTR5A ag ctr2
COC1=CC(=O)c2c(ccc3ncnc(N)c23)C1=O,-12.3,-180.0,3.2,41.1*,0.8,1.1
CC(=O)NC12CC3CC(C1)CC(C(=O)N(C)Cc1cccc(Cl)c1Cl)(C3)C2,-4.1,14.3,-0.6,-2.6,·,·
COc1ccc(C(CNC(=O)c2ccc3c(c2)OCCO3)N(C)C)cc1 (configuration not stated),5.8,i,-1.9,131.9*,147.8*,0.9
OC(CN1CCN(C(c2ccccc2)c2ccccc2)CC1)c1ccccc1 (configuration not stated),11.3,-92.3,-3.0,18.5*,32.8*,5.5
CN(C)C(CNC(=O)Cc1cccc(C(F)(F)F)c1)c1ccccc1 (configuration not stated),-5.4,i,1.9,249.3*,251.5*,1.1
CC(=O)Nc1ccc(S(=O)(=O)NCCC(=O)N2CCN(C(c3ccccc3)c3ccccc3)CC2)cc1,0.4,14.6,6.7,-2.7,·,·
COc1cc(Br)cc(/C=N/NC(=O)Cc2ccc(C(F)(F)F)cc2[N+](=O)[O-])c1O,-35.9,-96.1,4.0,18.2*,41.7*,2.3
COc1ccc(/C=N\NC(=O)CNC(=O)C(c2ccccc2)c2ccccc2)cc1[N+](=O)[O-],-14.4,-3.7,5.1,0.5,·,·
Cc1ccccc1N(CC(=O)N/N=C/c1ccc(F)cc1)C(=O)c1ccccc1,-12.2,-157.6,8.5,30.2*,46.5*,2.3
O=C(O)Cc1ccc(NC(=O)c2ccc(NC(=O)C3CC3)cc2)cc1,8.9,6.2,-0.3,-1.2,·,·
Cc1ccc(NC(=O)CNC(=O)c2sc3ccccc3c2Cl)nc1,-3.7,-134.6,1.5,25.9*,-0.1,-1.2
CSc1ccccc1NC(=O)Nc1ccc(Cl)cc1,-17.2,-146.7,8.6,25.7*,13.8,2.9
Cc1ccnc(NC(=O)c2ccc(Cl)s2)c1,1.1,7.9,-0.3,-1.5,·,·
O=C(CCNc1ccc(F)cc1)c1cc2ccccc2o1,6.8,-35.1,-2.6,7.7,·,·
O=C(N[C@H]1C/C=C\C[C@H](CC(=O)N(CCO)Cc2ccccc2)C(=O)N[C@H](Cc2c[nH]c3ccccc23)COC1=O)OCC1c2ccccc2-c2ccccc21,-6.7,-154.0,-1.1,28.6*,35.2*,4.3
COc1ccc(NS(=O)(=O)c2ccc(O)c(NC(=O)c3cc4c(C)nn(-c5ccc(F)cc5)c4s3)c2)cc1,1.1,-122.7,-0.4,20.4*,51.0*,1.3
COc1ccc(C(CNC(=O)c2cccc(NS(=O)(=O)c3ccc(C)c(F)c3)c2)N(C)C)cc1 (configuration not stated),7.2,-362.8,-3.0,69.8*,1.3,-1.6
O=C(CCN1C(=O)C2C3CCC(C3)C2C1=O)OCC(=O)c1ccc(Br)cc1 (configuration not stated),-7.6,15.7,2.1,-2.8,·,·
COc1ccc2[nH]c3c(N4CCc5ccccc5C4)ncnc3c2c1,-21.5,-99.3,10.3,19.6*,2.0,6.2
CN1CCN(C(CNC(=O)C(=O)NC2CCCCC2)c2ccc(F)cc2)CC1 (configuration not stated),-19.6,9.5,6.5,-1.5,·,·
CCC(C)c1ccc(S(=O)(=O)N2CCN(CC(O)COCC3CCCO3)CC2)cc1 (configuration not stated),10.7,9.7,-3.9,-1.9,·,·
Cc1nc2ccccc2n1CC(=O)c1ccccc1,-8.5,12.9,-0.4,-2.5,·,·
CCOc1ccc(OCC(=O)N(CCC2=CCCCC2)c2c(N)n(Cc3ccccc3)c(=O)[nH]c2=O)cc1,-0.3,-9.4,0.1,1.7,·,·
Nc1n[nH]c(=S)n1/N=C1/C(=O)Nc2ccccc21,3.3,7.4,-1.1,-1.4,·,·
COCCCNC(=O)Cc1ccc(S(=O)(=O)N2CCOCC2)s1,-10.9,17.6,7.4,-4.7,·,·
SMILES,HTR5A inv ctr,OPRM1-OPRD1 inv,HTR5A ag ctr,MOR-DOR ag,MOR-DOR ag conf,HTR5A ag ctr2
CC1=CC(=O)C(C(C)C)=C/C1=N/OS(=O)(=O)c1ccccc1,-63.7,i,30.4*,205.5*,82.6*,28.6*
COc1cccc(CNC(=O)C2CCN(S(=O)(=O)c3ccccc3)CC2)c1,-28.6,6.1,-3.0,-1.2,·,·
COc1cccc2sc(N(CCCN(C)C)C(=O)c3ccc(S(=O)(=O)N4CCc5ccccc5C4)cc3)nc12,-33.6,-6.6,13.1,1.6,·,·
COc1ccc(C)cc1S(=O)(=O)N1CCCC(C(=O)NC2CC2)C1 (configuration not stated),-3.4,13.6,3.0,-2.0,·,·
O=C(Nc1ccccc1)c1ccc(NC2CCCCC2)c(S(=O)(=O)N2CCOCC2)c1,8.1,-184.1,-1.9,36.6*,42.8*,0.5
CCC(=O)NC(C)C(c1cccs1)N1CCN(c2ccccc2)CC1 (configuration not stated),16.4,-176.9,-3.7,30.7*,0.3,1.9
O=C(Nc1ccccn1)c1cc2cc([N+](=O)[O-])ccc2s1,2.0,-303.1,1.9,60.5*,30.7*,3.6
COc1cc(CNC(C)c2ccccc2)cc(Cl)c1OCC(=O)Nc1ccccc1 (configuration not stated),9.8,-117.6,-3.5,21.3*,12.4,11.8
COc1ccccc1OCCC(=O)Nc1cccc(S(=O)(=O)N2CCOCC2)c1,2.1,12.7,-0.8,-3.2,·,·
COc1ccc(OC)c(/C=C/c2nc3ccccc3[nH]c2=O)c1,-17.2,-115.5,7.1,20.7*,7.3,7.9
Cc1cc(C)cc(NC(=O)Cn2nnc(C(=O)NCCc3ccccc3)c2N)c1,-6.1,-104.0,6.8,20.9*,11.7,8.4
CN(C)CCCN(C(=O)c1ccc(S(=O)(=O)N2CCc3ccccc3C2)cc1)c1nc2c(F)cc(F)cc2s1,16.9,i,-6.9,341.2*,395.9*,0.1
Cc1ccccc1-n1c(=O)n(Cc2ccccc2)c(=O)c2[nH]cnc21,3.5,19.3,-7.9,-3.7,·,·
CCCC(=O)N1CCN(Cc2ccc3c(c2)OCO3)CC1,6.0,1.3,-1.8,-0.2,·,·
CCOC(=O)C1(Cc2ccc(Cl)cc2)CCN(Cc2cn(CC)nc2C)CC1,-18.5,-102.5,6.2,20.6*,11.1,-0.4
COc1ccc(-c2cn(Cc3ccc(C(N)=O)cc3)c(-c3ccc(Cl)nc3)n2)cc1,-7.2,13.0,2.3,-2.3,·,·
COc1cccc(C(C(=O)NC2CCCC2)N(C(=O)c2ccco2)c2ccc(NC(C)=O)cc2)c1OC (configuration not stated),9.9,2.1,-3.9,-0.3,·,·
COc1ccc2[nH]c3c(c2c1)CCNC3=O,-8.1,18.1,-1.9,-3.4,·,·
CSc1ccc(/C=C2\C(=N)N3N=C(CC(=O)N4CCCCC4)SC3=NC2=O)cc1,6.9,13.7,-1.9,-2.7,·,·
CCOC(=O)c1ccc(-c2c(-c3ccccc3OC)sc3ccc(OC)cc23)cc1F,4.1,0.8,5.5,-0.1,·,·
Cc1cc(C)cc(Oc2coc3cc(OC(=O)c4cccnc4)ccc3c2=O)c1,12.9,-118.4,-3.9,22.2*,2.2,0.0

# Compound activity as filed in PubChem BioAssay.
